# Assay results from PubChem BioAssay (EPA / NIEHS).
# Results filed as inconclusive are left out. A structure can be active in one record and inactive in another. Active and inactive are the calls of the source. Rule for the calls, unless noted: active = hit-call score of the fitted dose curve at least 0.9, where 1 is the maximum; inactive = score below 0.9.
# Key:
# [1] = read-out: solute carrier (SLC22A1), SLC22A1 (gene 6580); experiment: LTEA_HepaRG_SLC22A1: Life Technologies and Expression Analysis (LTEA) Assay for solute carrier (SLC22A1) using HepaRG (AID 2283524); conditions: mRNA level, 48 h; actives raise or lower the signal
# Procedure, shortened: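 Transcript induction or suppression of SLC22A1 in human HepaRG cultures is scored after 48 h chemical treatment, with DMSO (0.5%) as baseline for bidirectional fitting. Concentrations span eight half-log points topping at 100 uM.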
# [2] = read-out: Pyruvate Dehydrogenase Kinase 4 (PDK4), PDK4 (gene 5166); experiment: LTEA_HepaRG_PDK4: Life Technologies and Expression Analysis (LTEA) Assay for Pyruvate Dehydrogenase Kinase 4 (PDK4) using HepaRG (AID 2283525); conditions: mRNA level, 48 h; actives raise or lower the signal
# Procedure, shortened: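 Eight-point, half-log concentration series (max 100 uM, 0.5% DMSO) applied to differentiated HepaRG cells for 48 h in duplicate. Endpoint: PDK4 mRNA induction or repression by qRT-PCR against DMSO baseline.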
# [3] = read-out: NAD(P)H dehydrogenase [quinone] 1 (NQO1), NQO1 (gene 1728); experiment: LTEA_HepaRG_NQO1: Life Technologies and Expression Analysis (LTEA) Assay for NAD(P)H dehydrogenase [quinone] 1 (NQO1) using HepaRG (AID 2283526); conditions: mRNA level, 48 h; actives raise or lower the signal
# Procedure, shortened: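 NQO1 transcript induction or loss measured by TaqMan qRT-PCR, referenced to three housekeeping genes and fitted bidirectionally against 0.5% DMSO. HepaRG cultures exposed 48 h, duplicate, eight-point half-log series, top 100 uM.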
# [4] = read-out: Nuclear factor erythroid 2-related factor 2 (Homo sapiens) (UniProt Q16236); experiment: LTEA_HepaRG_NFE2L2: Life Technologies and Expression Analysis (LTEA) Assay for Nuclear factor erythroid 2-related factor 2 (NFE2L2) Transcription Factor using HepaRG (AID 2283527); conditions: mRNA level, 48 h; actives raise or lower the signal;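 for outcome: TaqMan qRT-PCR transcript level normalised to ACTB GAPDH and POLR2A housekeeping genes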
# Procedure, shortened: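 Human liver HepaRG line treated in duplicate for 48 h with an eight-point series topping at 100 uM. Gene expression of NFE2L2 by qRT-PCR, bidirectionally fitted against the vehicle control.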
# [5] = read-out: succinate dehydrogenase complex iron sulfur subunit B (SDHB), SDHB (gene 6390); experiment: LTEA_HepaRG_SDHB: Life Technologies and Expression Analysis (LTEA) Assay for succinate dehydrogenase complex iron sulfur subunit B (SDHB) using HepaRG (AID 2283528); conditions: mRNA level, 48 h; actives raise or lower the signal
# Procedure, shortened: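 HepaRG cells (~100,000/well, plated 48 h) exposed in duplicate for 48 h in serum-free induction medium to 8-point half-log series from 100 uM in 0.5% DMSO; mRNA by qRT-PCR normalised to ACTB, GAPDH, POLR2A; bidirectional fit versus DMSO.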
# [6] = read-out: Signal transducer and activator of transcription 3 (Homo sapiens) (UniProt P40763); experiment: LTEA_HepaRG_STAT3: Life Technologies and Expression Analysis (LTEA) Assay for Signal transducer and activator of transcription (STAT3) using HepaRG (AID 2283529); conditions: mRNA level, 48 h; actives raise or lower the signal
# Procedure, shortened: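 In this transcriptional endpoint, HepaRG cultures receive test chemicals at up to 100 uM for 48 h, tested in duplicate. STAT3 mRNA is normalized to ACTB, GAPDH and POLR2A.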
# [7] = read-out: solute carrier (SLCO1B1), SLCO1B1 (gene 10599); experiment: LTEA_HepaRG_SLCO1B1: Life Technologies and Expression Analysis (LTEA) Assay for solute carrier (SLCO1B1) using HepaRG (AID 2283530); conditions: mRNA level, 48 h; actives raise or lower the signal
# Procedure, shortened: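 Differentiated human HepaRG cells, plated 48 h, switched to serum-free induction medium and exposed in duplicate for 48 h to 8 half-log concentrations (top 100 uM) in 0.5% DMSO. SLCO1B1 mRNA by TaqMan qRT-PCR, normalized to ACTB/GAPDH/POLR2A.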
# [8] = read-out: sulfotransferase 2A1 (SULT2A1), SULT2A1 (gene 6822); experiment: LTEA_HepaRG_SULT2A1: Life Technologies and Expression Analysis (LTEA) Assay for sulfotransferase 2A1 (SULT2A1) using HepaRG (AID 2283531); conditions: mRNA level, 48 h; actives raise or lower the signal
# Procedure, shortened: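 Differentiated human HepaRG cells in serum-free induction medium were exposed for 48 h to eight half-log concentrations (top 100 uM, 0.5% DMSO). SULT2A1 mRNA was measured by qRT-PCR, normalized to ACTB, GAPDH and POLR2A, and fitted bidirectionally against DMSO.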
# [9] = read-out: Transforming Growth Factor (TGFA), TGFA (gene 7039); experiment: LTEA_HepaRG_TGFA: Life Technologies and Expression Analysis (LTEA) Assay for Transforming Growth Factor (TGFA) using HepaRG (AID 2283532); conditions: mRNA level, 48 h; actives raise or lower the signal
# Procedure, shortened: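 Gene expression of TGFA was quantified by qRT-PCR after human HepaRG cells were treated for 48 h with test chemicals (eight concentrations, highest 100 uM, 0.5% DMSO). Activity in either direction was fitted relative to DMSO.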
# [10] = read-out: Transforming Growth Factor (TGFB1), TGFB1 (gene 7040); experiment: LTEA_HepaRG_TGFB1: Life Technologies and Expression Analysis (LTEA) Assay for Transforming Growth Factor (TGFB1) Transporter using HepaRG (AID 2283533); conditions: mRNA level, 48 h; actives raise or lower the signal
# Procedure, shortened: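 Differentiated human HepaRG cells in serum-free induction medium were exposed in duplicate for 48 h to eight concentrations (top 100 uM, half-log steps, 0.5% DMSO). TGFB1 mRNA was quantified by qRT-PCR, normalized to ACTB, GAPDH, POLR2A, and fitted bidirectionally against DMSO.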
# TIMP1, TIMP1 (gene 7076) = experiment: LTEA_HepaRG_TIMP1: Life Technologies and Expression Analysis (LTEA) Assay for TIMP1 using HepaRG (AID 2283534); conditions: mRNA level, 48 h; actives raise or lower the signal;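 for outcome: TaqMan qRT-PCR signal normalized to ACTB GAPDH and POLR2A housekeeping genes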
# Procedure, shortened: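 Differentiated human HepaRG cells in serum-free induction medium were exposed 48 h to chemicals (8 half-log concentrations, top 100 uM, 0.5% DMSO). TIMP1 mRNA was quantified by TaqMan qRT-PCR, normalized to ACTB/GAPDH/POLR2A; bidirectional fit versus DMSO.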
# [11] = read-out: Tumor necrosis factor receptor 1 (TNFRSF1A), TNFRSF1A (gene 7132); experiment: LTEA_HepaRG_TNFRSF1A: Life Technologies and Expression Analysis (LTEA) Assay for Tumor necrosis factor receptor 1 (TNFRSF1A) using HepaRG (AID 2283535); conditions: mRNA level, 48 h; actives raise or lower the signal
# Procedure, shortened: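 Differentiated human HepaRG cells were exposed in duplicate for 48 h in serum-free induction medium to eight concentrations (top 100 uM, half-log steps, 0.5% DMSO). TNFRSF1A mRNA was quantified by qRT-PCR, normalized to ACTB, GAPDH and POLR2A, then fitted bidirectionally against DMSO.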
# [12] = read-out: UDP glucuronosyltransferase (UGT1A1), UGT1A1 (gene 54658); experiment: LTEA_HepaRG_UGT1A1: Life Technologies and Expression Analysis (LTEA) Assay for UDP glucuronosyltransferase (UGT1A1) using HepaRG (AID 2283538); conditions: mRNA level, 48 h; actives raise or lower the signal
# Procedure, shortened: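 UGT1A1 transcript level, measured by qRT-PCR with three housekeeping genes for normalization, after 48 h treatment of human HepaRG cells (0.5% DMSO, duplicates, up to 100 uM, half-log steps, 8 points). Curves fit both directions against DMSO baseline.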
# [13] = read-out: X-box binding protein 1 (XBP1), XBP1 (gene 7494); experiment: LTEA_HepaRG_XBP1: Life Technologies and Expression Analysis (LTEA) Assay for X-box binding protein 1 (XBP1) using HepaRG (AID 2283540); conditions: mRNA level, 48 h; actives raise or lower the signal
# Procedure, shortened: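 Differentiated human HepaRG cells in serum-free induction medium were exposed in duplicate for 48 h to eight half-log concentrations up to 100 uM in 0.5% DMSO. XBP1 mRNA was quantified by qRT-PCR, normalised to ACTB, GAPDH and POLR2A, with bidirectional fitting against DMSO.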
# [14] = LTEA_HepaRG_LDH_cytotoxicity: Cytotoxicity Assessment in the Life Technologies and Expression Analysis (LTEA) Assay (AID 2283563; active = hit-call score of the fitted dose curve at least 0.9, where 1 is the maximum;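 for AC50: LDH activity released into spent culture medium as a marker of cell death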)
# Procedure, shortened: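 Differentiated human HepaRG cells, plated 48 h beforehand, were switched to serum-free induction medium and exposed for 48 h to eight half-log concentrations (top 100 uM) in 0.5% DMSO. LDH was measured in spent medium; activity was fitted relative to DMSO vehicle.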
# [15] = ATG_XTT_Cytotoxicity: Cytotoxicity Assessment in the Attagene TRANS-FACTORIAL HepG2 Assay (AID 2283584; active = hit-call score of the fitted dose curve at least 0.9, where 1 is the maximum;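 for AC50: cells exposed to compound for 24 h before reading; active means loss of viability signal versus DMSO baseline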)
# Procedure, shortened: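 HepG2 human liver cells, transiently transfected with multiple GAL4-UAS reporter units, were dosed and read at 24 h by XTT as cell number. Loss of signal was fitted relative to DMSO negative control baseline.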
# [16] = read-out: Cellular tumor antigen p53 (Homo sapiens) (UniProt P04637); experiment: LTEA_HepaRG_TP53: Life Technologies and Expression Analysis (LTEA) Assay for Tumor Protein P53 (TP53) using HepaRG (AID 2283537); conditions: mRNA level, 48 h; actives raise or lower the signal
# Procedure, shortened: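 Differentiated HepaRG cells in serum-free induction medium exposed 48 h in duplicate to 8 half-log concentrations, top 100 uM, 0.5% DMSO. TP53 mRNA by TaqMan qRT-PCR (Fluidigm), normalized to ACTB, GAPDH, POLR2A; fitted bidirectionally versus DMSO.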
# [17] = TOX21_p53_BLA_p2_viability: Viability Assessment in the Tox21 HCT-116 p53 Agonism Beta-lactamase Assay, Phase 2 (AID 2283591; active = hit-call score of the fitted dose curve at least 0.9, where 1 is the maximum;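 note: compound exposure lasted 16 h at 37 °C; actives lower the ATP signal meaning cytotoxicity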)
# Procedure, shortened: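 HCT-116 p53-bla cells (4000/well) rested 5 h at 37C, then received compounds in DMSO (217-fold dilution) for 16 h at 37C, 5% CO2. After the CCF4 read, CellTiter-Glo was added; ATP luminescence was read after 30 min at room temperature.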
# [18] = read-out: Nuclear factor NF-kappa-B p105 subunit (Homo sapiens) (UniProt P19838); experiment: LTEA_HepaRG_NFKB1: Life Technologies and Expression Analysis (LTEA) Assay for Nuclear Factor Kappa B Subunit 1 (NFKB1) using HepaRG (AID 2283521); conditions: mRNA level, 48 h; actives raise or lower the signal
# Procedure, shortened: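 Differentiated human HepaRG cells in serum-free induction medium with 0.5% DMSO were exposed for 48 h to eight half-log concentrations, top 100 uM, in duplicate. NFKB1 mRNA measured by Fluidigm TaqMan qRT-PCR, normalised to ACTB, GAPDH and POLR2A; bidirectional fit versus DMSO.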
# Signal transducer and activator of transcription 3 (Homo sapiens), sequence (P40763 whole entry, looked up): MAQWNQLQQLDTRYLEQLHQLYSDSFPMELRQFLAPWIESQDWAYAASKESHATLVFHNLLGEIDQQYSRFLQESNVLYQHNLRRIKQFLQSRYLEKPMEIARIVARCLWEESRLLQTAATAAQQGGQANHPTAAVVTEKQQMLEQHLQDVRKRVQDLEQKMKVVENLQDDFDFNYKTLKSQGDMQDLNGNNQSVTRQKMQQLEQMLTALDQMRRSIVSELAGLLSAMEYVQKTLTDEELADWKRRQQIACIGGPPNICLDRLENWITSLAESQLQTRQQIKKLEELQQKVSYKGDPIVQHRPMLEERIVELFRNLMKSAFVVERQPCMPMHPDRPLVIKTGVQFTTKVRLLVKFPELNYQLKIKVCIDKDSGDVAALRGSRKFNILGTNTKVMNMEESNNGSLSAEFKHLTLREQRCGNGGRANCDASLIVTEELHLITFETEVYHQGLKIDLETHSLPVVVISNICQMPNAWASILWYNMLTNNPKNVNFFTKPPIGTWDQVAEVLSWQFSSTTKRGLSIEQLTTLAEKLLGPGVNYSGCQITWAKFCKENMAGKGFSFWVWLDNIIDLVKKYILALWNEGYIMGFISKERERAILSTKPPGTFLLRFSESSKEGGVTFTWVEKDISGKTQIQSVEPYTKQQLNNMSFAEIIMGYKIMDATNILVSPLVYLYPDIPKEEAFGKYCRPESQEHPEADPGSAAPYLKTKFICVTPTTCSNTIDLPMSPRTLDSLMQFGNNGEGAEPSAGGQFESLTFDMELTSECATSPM
# Cellular tumor antigen p53 (Homo sapiens), sequence (P04637 whole entry, looked up): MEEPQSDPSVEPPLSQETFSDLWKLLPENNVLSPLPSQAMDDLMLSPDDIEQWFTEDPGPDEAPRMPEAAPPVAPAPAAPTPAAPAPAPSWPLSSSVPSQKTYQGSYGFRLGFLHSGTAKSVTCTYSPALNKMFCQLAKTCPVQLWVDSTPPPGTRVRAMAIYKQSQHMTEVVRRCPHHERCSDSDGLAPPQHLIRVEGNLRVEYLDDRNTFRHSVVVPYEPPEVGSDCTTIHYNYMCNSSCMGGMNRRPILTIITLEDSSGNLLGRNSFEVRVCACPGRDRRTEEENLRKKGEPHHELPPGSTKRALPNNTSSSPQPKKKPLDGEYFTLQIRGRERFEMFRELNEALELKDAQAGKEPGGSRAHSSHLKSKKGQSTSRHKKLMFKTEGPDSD
# Nuclear factor erythroid 2-related factor 2 (Homo sapiens), sequence (Q16236 whole entry, looked up): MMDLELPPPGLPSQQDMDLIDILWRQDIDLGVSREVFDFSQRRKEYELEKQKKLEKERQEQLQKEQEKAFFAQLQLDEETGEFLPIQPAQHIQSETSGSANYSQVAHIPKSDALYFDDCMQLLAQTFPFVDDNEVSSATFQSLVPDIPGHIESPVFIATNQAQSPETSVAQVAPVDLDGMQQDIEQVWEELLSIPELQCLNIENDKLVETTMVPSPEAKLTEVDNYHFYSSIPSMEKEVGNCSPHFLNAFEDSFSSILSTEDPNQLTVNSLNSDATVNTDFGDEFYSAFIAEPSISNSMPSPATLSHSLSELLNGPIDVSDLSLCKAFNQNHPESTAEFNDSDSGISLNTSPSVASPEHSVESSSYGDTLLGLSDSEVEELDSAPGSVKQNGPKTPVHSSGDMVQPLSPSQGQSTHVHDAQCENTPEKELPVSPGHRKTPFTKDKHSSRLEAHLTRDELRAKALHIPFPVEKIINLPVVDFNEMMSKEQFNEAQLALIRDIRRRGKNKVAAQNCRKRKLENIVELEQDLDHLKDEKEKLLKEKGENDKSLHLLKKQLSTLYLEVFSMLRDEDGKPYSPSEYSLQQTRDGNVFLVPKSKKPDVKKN
# Nuclear factor NF-kappa-B p105 subunit (Homo sapiens), sequence (P19838 whole entry, looked up): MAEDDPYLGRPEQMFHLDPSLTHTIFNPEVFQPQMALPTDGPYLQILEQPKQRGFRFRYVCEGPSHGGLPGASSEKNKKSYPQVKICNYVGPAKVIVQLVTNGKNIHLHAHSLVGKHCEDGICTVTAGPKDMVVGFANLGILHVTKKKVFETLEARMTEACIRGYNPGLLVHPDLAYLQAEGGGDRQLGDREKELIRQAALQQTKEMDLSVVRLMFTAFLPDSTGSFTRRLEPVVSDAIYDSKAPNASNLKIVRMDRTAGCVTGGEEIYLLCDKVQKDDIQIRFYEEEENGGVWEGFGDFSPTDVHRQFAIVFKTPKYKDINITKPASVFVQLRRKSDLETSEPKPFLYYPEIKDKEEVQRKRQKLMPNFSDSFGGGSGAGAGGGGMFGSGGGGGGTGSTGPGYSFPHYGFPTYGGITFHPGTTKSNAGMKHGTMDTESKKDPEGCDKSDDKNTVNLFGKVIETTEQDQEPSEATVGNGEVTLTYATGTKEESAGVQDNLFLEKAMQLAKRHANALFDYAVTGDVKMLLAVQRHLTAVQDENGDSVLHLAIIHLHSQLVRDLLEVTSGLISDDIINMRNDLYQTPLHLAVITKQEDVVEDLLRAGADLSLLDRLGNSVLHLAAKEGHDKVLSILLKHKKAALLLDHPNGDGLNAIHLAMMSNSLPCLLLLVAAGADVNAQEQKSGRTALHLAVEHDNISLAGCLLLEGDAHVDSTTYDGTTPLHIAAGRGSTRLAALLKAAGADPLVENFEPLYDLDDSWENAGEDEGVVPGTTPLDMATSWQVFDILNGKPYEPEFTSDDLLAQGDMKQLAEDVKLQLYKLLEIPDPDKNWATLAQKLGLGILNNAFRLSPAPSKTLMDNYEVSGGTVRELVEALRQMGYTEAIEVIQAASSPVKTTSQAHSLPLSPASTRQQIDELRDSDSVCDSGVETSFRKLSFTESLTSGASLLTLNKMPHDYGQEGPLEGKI
structure (smiles),measurement,setting,value
CN(Cc1cnc2nc(N)nc(N)c2n1)c1ccc(C(=O)N[C@@H](CCC(=O)O)C(=O)O)cc1,AC50,[1],0.137 µM (active)
same,AC50,[2],0.515 µM (active)
same,outcome,[3],inactive
same,outcome,[4],inactive
same,outcome,[5],inactive
same,outcome,[6],inactive
same,outcome,[7],inactive
same,AC50,[8],0.266 µM (active)
same,outcome,[9],inactive
same,outcome,[10],inactive
same,outcome,"TIMP1, TIMP1 (gene 7076)",inactive
same,outcome,[11],inactive
same,outcome,[12],inactive
same,AC50,[13],0.0944 µM (active)
same,outcome,[14],inactive
same,outcome,[15],inactive
CS(=O)(=O)c1ccc([C@@H](CC2CCCC2)C(=O)Nc2cnccn2)cc1Cl,AC50,[1],66.7 µM (active)
same,outcome,[2],inactive
same,outcome,[3],inactive
same,outcome,[5],inactive
same,outcome,[6],inactive
same,AC50,[7],84 µM (active)
same,AC50,[8],94.3 µM (active)
same,outcome,[9],inactive
same,AC50,[10],74.1 µM (active)
same,outcome,"TIMP1, TIMP1 (gene 7076)",inactive
same,outcome,[11],inactive
same,AC50,[16],61.3 µM (active)
same,AC50,[12],12.2 µM (active)
same,outcome,[13],inactive
CCCCCCCC(OC)OC,outcome,[15],inactive
O=C(CCCN1CCC(O)(c2ccc(Cl)cc2)CC1)c1ccc(F)cc1,AC50,[1],85.5 µM (active)
same,AC50,[2],69.4 µM (active)
same,outcome,[3],inactive
same,outcome,[5],inactive
same,outcome,[6],inactive
same,AC50,[7],82.6 µM (active)
same,AC50,[8],95.2 µM (active)
same,AC50,[9],79.2 µM (active)
same,AC50,[10],73.6 µM (active)
same,outcome,"TIMP1, TIMP1 (gene 7076)",inactive
same,AC50,[11],82.1 µM (active)
same,AC50,[16],79.1 µM (active)
same,AC50,[12],79.3 µM (active)
same,outcome,[13],inactive
same,AC50,[14],73.6 µM (active)
same,outcome,[15],inactive
same,outcome,[17],inactive
CCCCc1oc2ccccc2c1C(=O)c1cc(I)c(OCCN(CC)CC)c(I)c1,AC50,[1],70.6 µM (active)
same,AC50,[2],59.2 µM (active)
same,outcome,[3],inactive
same,outcome,[5],inactive
same,outcome,[6],inactive
same,AC50,[7],67.7 µM (active)
same,AC50,[8],70.5 µM (active)
same,AC50,[9],55.3 µM (active)
same,outcome,[10],inactive
same,outcome,"TIMP1, TIMP1 (gene 7076)",inactive
same,outcome,[11],inactive
same,AC50,[16],66.8 µM (active)
same,AC50,[12],60.7 µM (active)
same,outcome,[13],inactive
same,AC50,[14],57 µM (active)
same,outcome,[15],inactive
same,AC50,[17],59.9 µM (active)
same,outcome,[17],inactive
COCC1CCC(CO)CC1 (centres undefined),outcome,[15],inactive
N=C(N)c1ccc(OCCCCCOc2ccc(C(=N)N)cc2)cc1,AC50,[18],29.1 µM (active)
same,AC50,[1],6.6 µM (active)
same,AC50,[3],43.8 µM (active)
same,AC50,[4],10.1 µM (active)
same,AC50,[5],56.2 µM (active)
same,AC50,[6],29 µM (active)
same,AC50,[7],3.57 µM (active)
same,AC50,[8],12.6 µM (active)
same,AC50,[9],11 µM (active)
same,AC50,[10],69.8 µM (active)
same,AC50,"TIMP1, TIMP1 (gene 7076)",43.8 µM (active)
same,AC50,[11],30.5 µM (active)
same,AC50,[12],4.48 µM (active)
same,AC50,[13],28.5 µM (active)
same,AC50,[14],12 µM (active)
same,outcome,[15],inactive
Oc1c(Cl)cc(Cl)cc1Sc1cc(Cl)cc(Cl)c1O,AC50,[15],41.5 µM (active)
